Compound activity: PubChem BioAssay, The Scripps Research Institute Molecular Screening Center
Sampled rows, rich in hits. Any-hit rate of the full collection: about 3.5%.
FBW7 activator = human FBW7 E3 ligase activation, primary screen | Q969H0 | AlphaScreen FBW7–phospho-cyclin E peptide binding, activator screen | normalized activity (activation), % at 26.1 µM | 650,000 compounds, 0.13% hits; in the data active means normalized activity above about 1.9%;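 further: purified mutant Fbw7 with reduced substrate affinity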
Target sequence (Q969H0 whole entry, looked up): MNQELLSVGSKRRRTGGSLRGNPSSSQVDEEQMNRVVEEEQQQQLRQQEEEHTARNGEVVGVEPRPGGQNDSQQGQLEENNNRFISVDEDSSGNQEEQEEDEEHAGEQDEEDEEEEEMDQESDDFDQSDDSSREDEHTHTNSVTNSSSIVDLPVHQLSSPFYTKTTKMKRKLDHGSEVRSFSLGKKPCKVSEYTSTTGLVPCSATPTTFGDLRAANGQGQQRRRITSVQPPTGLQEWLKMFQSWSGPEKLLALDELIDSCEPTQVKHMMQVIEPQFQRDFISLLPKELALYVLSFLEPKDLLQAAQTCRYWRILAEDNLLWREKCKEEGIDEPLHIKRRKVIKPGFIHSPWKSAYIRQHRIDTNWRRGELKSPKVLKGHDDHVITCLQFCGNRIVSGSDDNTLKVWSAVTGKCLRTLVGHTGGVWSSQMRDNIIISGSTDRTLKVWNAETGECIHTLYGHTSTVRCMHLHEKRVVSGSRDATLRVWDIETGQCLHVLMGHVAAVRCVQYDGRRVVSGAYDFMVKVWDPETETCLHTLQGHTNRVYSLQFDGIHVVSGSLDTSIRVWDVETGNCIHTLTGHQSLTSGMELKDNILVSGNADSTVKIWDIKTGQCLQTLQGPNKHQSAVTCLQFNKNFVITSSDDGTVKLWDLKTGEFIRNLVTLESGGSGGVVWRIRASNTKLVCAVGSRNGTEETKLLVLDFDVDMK
GPR151 activ = activators of human GPR151; Q8TDV0; PathHunter beta-arrestin GPR151 cells, luminescence; activation, % at 11.2 µM; 650,000 compounds, 1% hits; AID 1508602; in the data active means activation above about 4.9%;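 further: 0% = median of compound wells and 100% = cells with positive control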
MITF primary = blocks human microphthalmia-associated transcription factor. O75030. AlphaScreen MITF homodimerization, bead proximity signal. inhibition, % at 2.6 µM. 650,000 compounds, 0.91% hits; in the data active means inhibition above about 50%;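 further: 0% = vehicle wells with protein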
TEAD-YAP inh = TEAD-YAP interaction inhibition; inhibition, % at 9.12 µM; AID 1259422; HEK-TIYL cells, TEAD-Gal4/YAP UAS-luciferase luminescence; 640,000 compounds, 1.4% hits; in the data active means inhibition above about 32%;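 further: 0% = median of test compound wells and 100% = reference inhibitor wells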
Numbers without * were called inactive.

SMILES	FBW7 activator	GPR151 activ	MITF primary	TEAD-YAP inh
Cc1ccc2nc(-c3cc4ccccc4oc3=O)cn2c1	0	-5	-2	-36
O=C(NC(=S)N1CCOCC1)c1cc(-c2ccco2)nc2ccccc12	0	3	-4	3
Cc1ccc(-c2nnc(N3CCN(C(=O)c4ccco4)CC3)c3ccccc23)cc1	2.3*	1	-3	26
CCN1/C(=C/c2ccc3cc(C)ccc3[n+]2CC)Sc2c(C)cc(C)cc21	0	0	5	73*
CCN1/C(=C/c2cc(C)[n+](CCO)c(C)c2)Sc2ccccc21	0	1	1	33*
CN1C(=O)/C(=C2\SC(N3CCOCC3)=NC2=O)c2ccccc21	1	-2	16	-8
C=CCN1C(=O)C2(NC(=O)c3ccccc3N2)c2ccccc21 (centres undefined)	1	0	13	66*
O=C(Cc1cccs1)N/N=C\C=C\c1ccccc1	0	0	9	-40
COc1ccc(OCC(=O)Nc2ccc(-c3cc4ccccc4oc3=O)c(C)c2)cc1	0	-1	4	15
C=CSc1sc(Cl)c(N2CCOCC2)c1[N+](=O)[O-]	0	-1	23	5
Cc1cc(NC(=O)CCc2ccc(C)o2)no1	0	0	5	5
Cc1ncn(-c2ccc(Nc3nccc(-c4cc(F)cc(-c5cn[nH]c5C)c4)n3)cc2)n1	0	2	6	37*
COc1ccccc1NC1=C(Cl)C(=O)N(c2ccc(C)cc2)C1=O	0	2	10	-5
O=[N+]([O-])c1cc(Cl)c2oc(-c3ccc(O)cc3)nc2c1	0	0	-5	55*
CCN(CC)S(=O)(=O)c1cc(C(=O)Nc2cccc(O)c2)ccc1Cl	0	0	9	73*
O=c1c2c3c(sc2nc2c4ccccc4c(Cl)nn12)CCCCC3	0	0	-4	-5
CN(C(=O)CSc1ncccc1C(=O)O)C1CCCCC1	0	1	-3	-10
CC(C)n1nnnc1C(c1ccc(F)cc1)N1CCN(c2ccccc2F)CC1 (centres undefined)	0	-1	-5	2
Cc1ccc(S(=O)(=O)/N=C2/C=C(Sc3ncn[nH]3)C(=O)c3ccccc32)cc1	0	-1	-6	98*
CCCC1=NN2C(=N)/C(=C/c3ccc(OCCOc4cc(C)ccc4C(C)C)c(OC)c3)C(=O)N=C2S1	0	-1	-6	10
Cn1nc(-c2cccnc2)nc2c(=O)n(C)c(=O)nc1-2	0	-6	9	97*
COc1ccc2cc3c(N)nn(C(=O)Cc4ccccc4OC)c3nc2c1	0	-1	21	33*
O=C(CN1C(=O)[C@H]2CCCN2C(=O)c2ccccc21)N1CCCc2ccccc21	0	0	-2	-3
COc1ccc(S(=O)(=O)NC2CCCCC2)c(Cl)c1Cl	0	1	14	2
Cc1nc(C)c(-c2ccc(SCC(=O)Nc3ccc([N+](=O)[O-])cc3)nn2)s1	0	1	2	47*
SMILES	FBW7 activator	GPR151 activ	MITF primary	TEAD-YAP inh
COc1cccc(OCC(=O)Nc2nccs2)c1	0	-5	0	37*
CCCOC(=O)C1=C(C)N(CC)C(=O)NC1c1ccccc1[N+](=O)[O-] (centres undefined)	2.5*	0	6	12
CC(=O)Nc1ccc(Nc2nc(Nc3ccncc3)nc3c2ncn3-c2ccccc2)cc1	3.4*	-2	-14	45*
COc1ccc(/C=C2/S/C(=N/Nc3ccccc3)NC2=O)cc1	0	2	6	-15
COc1cc(C=O)ccc1OCCc1ccccc1	0	-9	6	33*
CCn1ccc2ccc(OC)cc2c1=O	2.1*	-1	16	-10
c1ccc(Nc2nc(CN3CCSCC3)nc3ccccc23)cc1	0	0	-2	4
Cc1cc(=O)[nH]c(N/N=C/c2cc(Br)cc(Br)c2O)n1	0	0	6	4
COc1cc(/C=C(\C#N)C(=O)Nc2ccc(F)cc2)cc([N+](=O)[O-])c1O	0	-1	-5	37*
C=CCn1c(=NC(=O)C2=COCCO2)sc2cc(F)ccc21	1.9*	-1	-2	-15
COC(=O)c1ccc(Nc2nnc(-c3ccc(C)c(S(=O)(=O)NCc4ccccn4)c3)c3ccccc23)cc1	0	-1	0	3
